# Test results published in PubChem BioAssay.
# The source made the active and inactive calls.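 How the source made its calls: active means mean z-score across replicates of 1.96 or higher in either the MELAS or the Rieske mutant cell line; inactive means the rest.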
# Experiment: MELAS cybrid and Rieske KO viability enhancers – cell-based, MELAS cybrids, Rieske KO mouse fibroblasts, CellTiter-Glo, primary screen (AID 1508586);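 further: test concentration not given here; z relative to plate mean and SD of compound and empty wells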
# Settings: MELAS cybrid survival, low glucose, CellTiter-Glo 48 h; stronger effect = higher value
row,Compound,z-score
1,CC(C)C[C@H]1NC(=O)[C@H]2CN(C(=O)OCc3ccccc3)CCN2C1=O,-0.0626 (inactive)
2,COC(=O)CCN1CC(OCc2ccncc2)CN(C(=O)c2csc(SC)n2)CC1=O (stereo not given),-0.62 (inactive)
3,CCCCNC(=O)[C@@H]1C[C@H](CN2CCOCC2)CN(Cc2ccc3ccccc3c2)C1,0.321 (inactive)
4,CC(C)CCNc1cc(C(=O)NCCn2ccnc2)cc(S(=O)(=O)Nc2ccccc2)c1,-0.318 (inactive)
5,Cc1ccc(C(C)CCN2CCC3(CC2)C(=O)N(C(C)C)C(=O)N3CCC(C)C)o1 (stereo not given),-0.199 (inactive)
6,COCCCNC(=O)c1nn(C)c2c1CN(C(=O)Cc1c(C)[nH]c3c(F)cccc13)CC2,-0.326 (inactive)
7,O=C([C@@H]1C[C@H](CN2CCOCC2)CN(Cc2ccc3ccccc3c2)C1)N1CCCC1,1.59 (inactive)
8,O=C1N[C@@H](Cc2c[nH]c3ccccc23)C(=O)N2C[C@@H](NCc3ccccc3Cl)C[C@@H]12,-0.311 (inactive)
9,CN(C)c1ccc(/C=C/CN2CC(=O)N(CCCN3CCCC3=O)CC(O)C2)cc1 (stereo not given),-0.11 (inactive)
10,Cc1ccc(C(=O)N[C@H]2C[C@H]3C(=O)N[C@@H](Cc4ccc(O)cc4)C(=O)N3C2)cc1F,-0.462 (inactive)
11,Cc1csc(-c2cc(C(=O)N3CCC(N(C)C)C3)cc(S(=O)(=O)N3CCOCC3)c2)c1 (stereo not given),-0.101 (inactive)
12,O=C1N[C@@H](Cc2ccccc2)C(=O)N2CCN(C(=O)c3cccs3)C[C@H]12,-0.168 (inactive)
13,O=C1N[C@@H](COCc2ccccc2)C(=O)N2C[C@@H](NCc3cnn(-c4cccc(F)c4)c3)C[C@@H]12,1.94 (inactive)
14,Cc1cc(-c2cc3c(n(Cc4cccnc4)c2=O)CCN(C(=O)C2Cc4ccccc4O2)C3)ccc1F (stereo not given),-0.406 (inactive)
15,Cn1nc(C(=O)N2CCCCC2)c2c1CCC(NCC1(c3ccccc3)CCOCC1)C2 (stereo not given),0.135 (inactive)
16,Cc1[nH]cnc1CNc1cc(C(=O)Nc2cccc(N(C)C)c2)cc(S(=O)(=O)N2CCCC2)c1,-0.329 (inactive)
17,CN1CC(=O)N2CCN(C(=O)NCc3ccccc3)C[C@@H]2C1=O,-0.0344 (inactive)
18,COc1ccc(CN2C[C@@H](CN3CCOCC3)C[C@@H](C(=O)NCC3CCCO3)C2)cc1OC (stereo not given in full),0.0226 (inactive)
19,CCOC(=O)c1csc(CCNC2CCc3c(c(C(=O)N4CCc5ccccc5C4)nn3C)C2)n1 (stereo not given),-0.249 (inactive)
20,O=C(NCc1ccccn1)c1cc(NCC2CC2)cc(S(=O)(=O)N2CCCC2)c1,-0.201 (inactive)

row,Compound,z-score
1,COC(=O)c1c(NC(=O)C2CCC2)c2cc(NC3CCSCC3)cnc2n1CCc1ccccn1,-0.0865 (inactive)
2,CCOC(=O)c1nn(CCC(F)(F)F)c2c1CN(C(=O)c1ccco1)CC2,-0.696 (inactive)
3,CNS(=O)(=O)c1cc(NCc2cc3ccccc3s2)cc(C(=O)Nc2ccc(OC)cc2)c1,0.562 (inactive)
4,Cc1noc(C)c1CC(=O)N1CCc2c(c(C(=O)N3CCOCC3)nn2CCCc2ccccc2)C1,0.975 (inactive)
5,CC(C)CN1CC(OCc2cccc(F)c2)CN(Cc2cccn2-c2ncccn2)CC1=O (stereo not given),-0.291 (inactive)
6,C=CCn1nc(C(=O)N2CCCC2)c2c1CCC(NCc1ccccc1OC(F)(F)F)C2 (stereo not given),0.124 (inactive)
7,COCCN1C(=O)N(C2Cc3ccccc3C2)C(=O)C12CCN(Cc1cnn(C)c1C)CC2,-0.225 (inactive)
8,COc1cccc(C(=O)N2CCN3C(=O)[C@@H]4C[C@@H](O)CN4C(=O)[C@H]3C2)c1,-0.0988 (inactive)
9,Cn1nc(C(=O)NCc2cccnc2)c2c1CCN(Cc1ccc3c(c1)Cc1ccccc1-3)C2,-0.134 (inactive)
10,O=C1N[C@@H](CSCc2ccccc2)C(=O)N2CCN(C(=O)Oc3ccccc3)C[C@H]12,1.38 (inactive)
11,Cc1csc(-c2cc(C(=O)NCCCN3CCOCC3)cc(S(=O)(=O)N3CCOCC3)c2)c1,-0.167 (inactive)
12,CC(C)Cn1nc(C(=O)N2CCCC2)c2c1CCC(NCCc1cccs1)C2 (stereo not given),-0.0921 (inactive)
13,Cc1ncc(CNc2cc(C(=O)Nc3cccc(N(C)C)c3)cc(S(=O)(=O)N3CCCC3)c2)[nH]1,-0.563 (inactive)
14,O=C(N[C@H]1C[C@H]2C(=O)N3CCC[C@H]3C(=O)N2C1)c1cccnc1Oc1ccc(Cl)cc1,-0.353 (inactive)
15,CCCCc1ncc(CN2CCc3c(cc(-c4ccncc4)c(=O)n3C/C=C/c3ccccc3)C2)[nH]1,-0.405 (inactive)
16,Cc1ccc(-c2cc(C(=O)N3CCSCC3)cc(S(=O)(=O)N3CCOCC3)c2)s1,-0.321 (inactive)
17,Cc1ccc(C(C)CCN2CCc3c(c(C(=O)N4CCC(O)CC4)nn3CCc3ccccc3)C2)o1 (stereo not given),-0.676 (inactive)
18,COCc1ccc(CN2CCC3(CC2)C(=O)N(C2Cc4ccccc4C2)C(=O)N3CC(C)C)o1,-0.309 (inactive)
19,CN1CCCC1CCNC(=O)[C@H]1CNC[C@@H](COc2cccc(F)c2)C1 (stereo not given in full),-0.0942 (inactive)
20,Cc1cc(-c2cc3c(n(Cc4cccnc4)c2=O)CCN(C(=O)c2n[nH]c4c2CCC4)C3)ccc1F,-0.505
